The term Inhibition denotes how much of the control response was suppressed. Higher therefore signals strong suppression.

This assay has as its system HepG2. Description: GSK_TCMDC: Percent inhibition of human HepG2 cell line. Test compounds present at 10uM. The format is functional.
Regarding `Cc1[nH]c(C)c(Cc2ccc(Oc3ccc(OC(F)(F)F)cc3)cc2)c(=O)c1Br`, the Inhibition turned out to be 29%.

The compound `CCN(CC)CCCSc1ccc(-c2ccc(SCCCN(CC)CC)cc2)cc1` gave an Inhibition of 38%.

Turning to `O=C(/C=C/c1ccc(C(F)(F)F)cc1)NCCCCCN1CCCN(C(=O)Nc2ccc(Cl)cc2)CC1`, the Inhibition is on record as 28%.

`CNC(=O)C(NC(=O)c1ccccc1C(=O)OC)c1ccccc1` (stereo not given) gave an Inhibition of 4%.

As to `CC(=O)Nc1ccc(C(=O)Nc2cccc(-c3ccc(-c4nc5cccc(C)c5[nH]4)cc3)c2)cn1`, the Inhibition worked out at 25%.

Turning to `Fc1ccc2[nH]c(-c3cccc(-c4ccc(CNCC5CCCO5)cc4)c3)nc2c1.O=C(O)C(F)(F)F` (stereo not given), the Inhibition is recorded as 36%.

In the case of `CCN(CC)CCN(Cc1ccc(-c2ccc(Cl)s2)cc1)C(=O)Cn1c(CCc2cccc(F)c2F)nc(=O)c2ccccc21.O=C(O)C(O)C(O)C(=O)O`, the Inhibition is 24%.

In turn, `CCOc1ccc(-c2nc(NC(=O)CS(=O)(=O)c3ccccc3)sc2C)cc1` gave an Inhibition of 6%.

Turning to `CCc1c(CCNCC/C=C/CCNCCc2ccc(OC)c(OC)c2CC)ccc(OC)c1OC.Cl`, the Inhibition turned out to be 41%.

On to `CC(C)CCNC(=N)Nc1ccc(OCCCOc2ccc(NC(=N)NCCC(C)C)cc2)cc1`, for which the Inhibition stood at 0%.

The compound `CC(C)c1ccc(NC(=O)c2ccc(NCCCN(C)Cc3ccccc3)c([N+](=O)[O-])c2)cc1` registered an Inhibition of 21%.

In turn, `CN1CCN(c2ccc(Nc3c4ccccc4nc4ccccc34)cc2)CC1` displayed an Inhibition of 0%.

With `Oc1c(C(Nc2ccccn2)c2ccco2)cc(Cl)c2cccnc12` (stereo not given), the Inhibition was 41%.

On to `COc1ccc(Cl)cc1NC(=O)CN(C)C(=O)c1cnn(-c2ccccc2)n1`, for which the Inhibition is reported as 0%.

`COc1ccc2[nH]cc(C3CCN(CCC4CCN(C(=O)/C=C/c5ccc(Cl)c(Cl)c5)CC4)CC3)c2c1` had an Inhibition of 52%.

As to `Cc1ccc(NC(=O)Nc2ccc(Cl)c(C(F)(F)F)c2)cc1-c1ccc(C(=O)NCCN2CCOCC2)cc1`, the Inhibition is 52%.

Turning to `CCCCCCCN1CC[C@@H](CCCc2ccnc3ccc(OCCC4CCNCC4)cc23)[C@@H](CC)C1.Cl`, the Inhibition was 94%.

Consider `CCOc1ccc(-c2nonc2NC(=O)c2cccc(Cl)c2)cc1OCC`, for which the Inhibition is listed as 0%.

`Cc1cc(NC2CCCC2)nc(Nc2ccccc2C)n1`: the Inhibition is on record as 0%.

As for `COc1cccc(CC(=O)N2CCC(n3c(C)nc4ccc(F)cc43)CC2)c1`, the Inhibition stood at 0%.

`Cc1cccc2nc(-c3ccc(-c4cccc(NC(=O)C(C)CN(C)C)c4)s3)[nH]c12` (stereo not given) had an Inhibition of 12%.

As to `CCCCCN1CCCC1CNS(=O)(=O)c1cccc(C(=O)Nc2cccc(C(F)(F)F)c2)c1.O=C(O)C(F)(F)F` (stereo not given), the Inhibition worked out at 15%.

As to `COc1ccccc1NC(=O)CSc1nc2cccnc2n1-c1ccccc1OC`, the Inhibition is reported as 0%.

In turn, `Cn1cc(-c2ccccc2C(=O)O)c(=O)c2cc(Cl)ccc21` registered an Inhibition of 16%.

Consider `Br.CC1(C)NC(N)=NC(=N)N1OCCCCOc1ccc(Cl)cc1C1CCCCC1`, for which the Inhibition is 56%.

The compound `COc1cc2ncnc(Nc3ccc(OCc4ccccc4)c(OCc4ccccc4)c3)c2cc1OC.Cl` displayed an Inhibition of 4%.

Take `CN1CCN(c2nsc3ccc(-c4ccc(NC(=O)Nc5cc(C(F)(F)F)ccc5F)cc4)cc23)CC1.O=C(O)C(F)(F)F`: the Inhibition is listed as 100%.

The compound `Br.CC1(C)NC(N)=NC(=N)N1OCCCOc1cc(Cl)cc(Cl)c1` yielded an Inhibition of 62%.

Regarding `Cc1cc([N+](=O)[O-])ccc1NC(=O)Nc1cccc(C(F)(F)F)c1`, the Inhibition came to 15%.

Turning to `CCc1cn2c3c(cc(C(=O)N[C@@H](Cc4ccccc4)[C@H](O)CNCc4cccc(C)c4)cc13)N(C)S(=O)(=O)CC2.O=CO`, the Inhibition turned out to be 5%.

`CN1CCc2ccc(NC(=O)Nc3ccc(-c4ccccc4)cc3)cc2C1` showed an Inhibition of 24%.

Take `COc1ccc(NC(=O)C2CCN(CCCCCNC(=O)/C=C/c3ccc(Cl)c(Cl)c3)CC2)cc1`: the Inhibition worked out at 26%.

In turn, `CCCCN(CCCC)CCNC(=O)c1ccc(-c2nc3cc(Cl)ccc3[nH]2)c(OCC)c1` showed an Inhibition of 0%.

Regarding `Cc1noc(C)c1-c1ccc2c(Nc3ccc(Cl)cc3)c(C(N)=O)cnc2c1.Cl`, the Inhibition came out at 9%.

`O=C(NCCCNc1nc2ccccc2[nH]1)c1cccc(OC(F)(F)F)c1` displayed an Inhibition of 12%.

On to `CC1(C)[C@H]2CC[C@@H](CNc3nc(NCCc4c[nH]cn4)nc(NCc4cc(F)ccc4F)n3)[C@@H]1C2`, for which the Inhibition is recorded as 0%.

In turn, `CC1(C)NC(N)=NC(=N)N1OCc1cccc(Cl)c1Cl.Cl` displayed an Inhibition of 68%.

Consider `O=C(Cn1c(CCc2cccc(F)c2F)nc(=O)c2ccccc21)N(CCN1CCCC1)Cc1ccc(-c2ccc(C(F)(F)F)cc2)cc1.O=C(O)C(O)C(O)C(=O)O`, for which the Inhibition worked out at 63%.

For `O=C(Nc1ccc(Oc2ccccc2)cc1)N(CCN1CCCC1)Cc1ccc(-c2ccc(CN3CCNCC3)cc2)cc1.O=C(O)C(F)(F)F`, the Inhibition is listed as 48%.

For the compound `Cc1cc(-c2ccc(CNCCc3cccs3)cc2)ccc1S(=O)(=O)NCc1ccccc1.O=C(O)C(F)(F)F`, the Inhibition is on record as 28%.
